# Source: PubChem BioAssay
# Most compounds without a hit are left out; they make up all but 4.3% or so of the library.
# Giardia kill: kills Giardia lamblia | activity change, % at 7.66 µM, hits read low | AID 540267 | Giardia lamblia trophozoite viability | 340,000 compounds, 0.15% hits; in the data active = activity change below about -80%; inconclusive = between about -30% and that limit;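 also: parasites exposed to compound for two days anaerobically before the ATP read; % is scaled to controls: 0 for no effect and ±100 for the full control effect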
#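 Media and compound were dispensed first, then trophozoites at 100 cells/well; plates sat 48 hrs at 37 deg C without oxygen before ATP luminescence reagent was added and read after 15-30 min at room temperature.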
# SW480 rereplic: induces DNA re-replication in SW480 colon adenocarcinoma cells | SW480 DNA re-replication, Hoechst DNA content imaging, 48 h | Potency, µM (titrated, usually from 46.1 µM), for the others: at the top dose re-replication activation, most hits filed as activators | 340,000 compounds, 1.8% hits; also: potency is read from the fitted curve at half-maximal effect; % of control where 0% means no effect; nearly all actives have a fitted effect of over 55% in size
#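 Quantitative HTS format with DMSO vehicle controls; 48 hr drug incubation at 37 C, then 40 min Hoechst staining and scanning imager measurement at 405 nm excitation.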
# uPA surface inh: inhibitors of cell surface uPA generation | cell surface uPA generation assay, qHTS | AID 540303 | Potency, µM (highest dose often 38.3 µM), inactives show at the highest dose activity change, negative = inhibition, most hits filed as inhibitors | 330,000 compounds, 0.31% hits; active = well fitted inhibition curve with a large enough effect; inconclusive = small, poorly fitted or top-dose-only effect; inactive = no such curve, though single readings can be large or run the other way; tested in mouse RAW 264.7 cells; also: potency is read from the fitted curve at half-maximal effect; % is scaled to controls: 0 for no effect and ±100 for the full control effect; nearly all actives have a fitted effect of over 55% in size
# MCF10A rereplic: induces DNA re-replication in MCF 10a normal breast cells | Potency, µM (series often up to 46.1 µM), for the others: top-dose activity, positive = re-replication, usual class: activators | 350,000 compounds, 2.9% hits | MCF 10A DNA re-replication, Hoechst nuclear intensity, 48 h; also: potency is read from the fitted curve at half-maximal effect; % of control where 0% means no effect; nearly all actives have a fitted effect of over 50% in size
# * hit, by the source's call; ? = inconclusive; . = no result shown; ! = not active in a repeat; [ ] = another dose, or the depositor's remark. Unless noted, calls follow the shape of the dose curve; as a rule, active = well fitted activation curve with a large enough effect; inconclusive = small, poorly fitted or top-dose-only effect; inactive = no such curve, though single readings can be large or run the other way.
SMILES,Giardia kill,SW480 rereplic,uPA surface inh,MCF10A rereplic
CC(NC(=O)C12CC3CC(CC(O)(C3)C1)C2)c1ccc(Cl)cc1Cl (configuration not stated),?,-8%,2%,-4%
O=C1CCCC2=C1C(c1ccc(Cl)cc1)N=C(Nc1nc3ccccc3o1)N2 (configuration not stated),5,.,.,.
CC(C)NCC(O)Cn1c2c(c3ccccc31)CCc1c-2cnn1-c1ccccc1 (configuration not stated),-8,21%,-4%,18µM*
O=C(Cn1cnc2sc(-c3ccccc3)cc2c1=O)NCc1ccccc1,17,16µM*,.,4.6µM*
CC(C)(CCC(=S)N1CCOCC1)c1ccccc1,2,1%,3%,10%
Cc1ccc(NC(=O)c2ccc([N+](=O)[O-])o2)cc1S(=O)(=O)N1CCOCC1,-91*,1.5µM*,-17%,2.1µM*
O=[N+]([O-])c1ccccc1S(=O)(=O)N1CCN(c2nc(-c3cccs3)nc3ccccc23)CC1,2,.,.,.
C=CCC1(O)C(=O)N2C(=C1C(=O)OCC)c1ccc3ccccc3c1CC2(C)C (configuration not stated),0,-20%,5%,5%
CSc1nc(N(C)NC(=O)c2ccc(F)cc2)c2ccccc2n1,-3,2.3µM*,-13%,1.8µM*
CCOC(=O)N/N=C\c1ccc([N+](=O)[O-])s1,-99*,?,-9%,10%
Cc1ccc(C)c(C(=O)NCCN(C)C)c1,-13,-8%,2%,?
CC(C)(C)C(=O)Cn1ncc(N2CCCC2)c(Br)c1=O,-12,-1%,-6%,2%
N=c1c(C(=O)NCc2ccco2)cc2c(=O)n3ccccc3nc2n1C1CCCC1,13,21µM*,-3%,21µM*
O=S(=O)(NC1c2cccc3cccc(c23)C1N1CCN(CCO)CC1)c1ccccc1 (configuration not stated),0,6%[9.22 µM],-9%,23µM*
FC(F)(F)c1ccccc1NC(=S)NN=C1CCCCCC1,7,12µM*,-20%,?
Cc1ccc(C(=O)c2no[n+]([O-])c2C(=O)c2ccc(C)cc2)cc1,-29,5.2µM*,-2%,7.3µM*
CCOC(=O)Nc1ccc2c(c1)N(C(=O)CN(CC)CC)c1ccccc1C=C2,-2,3%,3%,12µM*
Cc1ccc(CN2C(=O)[C@H]3Cc4c([nH]c5ccccc45)C(C)(C)N3C2=O)cc1,33,?,-30%,21µM*
CCOC(=O)N1CCN(C(=O)c2ccc(Cn3c(=S)[nH]c4cc(C(=O)OC)ccc4c3=O)cc2)CC1,-11,-12%,-8%,0%
COC(=O)CC1COc2ccccc2N1C(=O)c1ccc(OC)cc1 (configuration not stated),-3,1%,11%,-2%
Cc1onc(-c2ccccc2Cl)c1C(=O)OCc1cnc(Cl)s1,16,4%,?,23µM*
Cc1c(C)c2ccc(OCC(=O)N(C)C3CCS(=O)(=O)C3)c(C)c2oc1=O (configuration not stated),26,0%,3%,-6%
O=C(COC(=O)/C=C/c1cccs1)NC(c1ccccc1)c1ccccc1,16,-1%,2%,5%
Cc1cccc(NC(=O)CN(C)C(=O)/C=C/c2ccccc2)c1C,12,-2%,-2%,4%
Cc1cc(SCc2ccc(Cl)cc2Cl)nc(=O)[nH]1,-5,?,?,9.2µM*
SMILES,Giardia kill,SW480 rereplic,uPA surface inh,MCF10A rereplic
O=S(=O)(Nc1cccc2cccnc12)C1CC1,7,.,.,.
COC(=O)c1c(NC(=O)c2ccccc2)sc2c1CC(C)(C)NC2(C)C,6,0%,-4%,1%
COc1ccc(-c2cc(C(=O)Nc3nc4ccccc4s3)c3ccccc3n2)cc1OC,11,?,-2%,2.9µM*
COC(=O)c1[nH]c2c(c1C)C(=O)CC(c1cccs1)C2 (configuration not stated),?,?,-15%,2.1µM*
Cc1ccnc(NC(=O)CNC(=O)Cc2cccc3ccccc23)c1,15,52%,2%,-10%
CSc1ccccc1C(=O)Nc1nc2ccccc2[nH]1,-5,1%,-3%,0%
CC1CCCCN1C(=O)COC(=O)c1cc([N+](=O)[O-])ccc1N (configuration not stated),-9,4%,0%,6%
Fc1cccc(F)c1/C=N/NC(=S)Nc1cccnc1,15,0%,-5%,-1%
CN(C(=O)c1ccc(NC(=O)Cc2ccc(NC(=O)C3CCCN(C(=O)CCc4ccccc4)C3)cc2)cc1)C1CCCC1 (configuration not stated),11,-39%[9.22 µM],?,?
COc1ccc(/C=C/C(=O)c2c(C)cc(C)[nH]c2=O)c2ccccc12,-8,?,-12%,18µM*
COc1ccc(NC(=O)c2cccc3ccccc23)cc1,10,?,-11%,21µM*
CCOC(=O)c1cc2c(=O)n3ccccc3nc2n(C)c1=NC(=O)c1c(-c2c(F)cccc2Cl)noc1C,9,1.3µM*,-4%,23µM*
Cc1ccc(NC(=O)[C@H](NC(=O)[C@@H]2Cc3ccccc3CN2)c2ccccc2)cc1,8,-33%,3%,0%
COc1ccc(-c2nn(C)c3sc(C(=O)NCCN(C)C)cc23)cc1OC,5,?,-6%,25%
O=C(NCc1ccccc1)c1ccc(NC(=O)C2CCCCC2)cc1,2,-11%,9%,1%
CC(C)NC(=S)NC(c1ccccc1)(c1ccccc1)c1ccccc1,2,14%,?,25%
Cc1cc(N2CCCC2)c(F)cc1/C=C\[N+](=O)[O-],-22,29µM*,-9%,?
O=C(/C=C/c1ccccc1)c1ccccc1,-28,?,?,?
CCOC(=O)C(C)(C)N(Cc1cccc(C)c1)S(=O)(=O)c1ccc(Cl)c([N+](=O)[O-])c1,11,?,-6%,5.2µM*
CCn1c(C)nnc1SCC(=O)Nc1cccc(Cl)c1,-20,15µM*,14%,2%
Cn1c(=O)c(/C=C/c2ccccc2)nc2ccccc21,?,?,0%,12µM*
O=[N+]([O-])c1ccc(O)c(Nc2ncnc3ccc(Br)cc23)c1,-4,?,0%,13µM*
COc1ccccc1-n1c(-c2ccccc2)c[n+]2c1CCc1ccccc1-2,-5,0%,11µM*!,16%
O=C(Nc1nc(-c2cccs2)c(-c2cccs2)s1)C1(c2ccccc2)CC1,-8,5%,5%,21µM*
